The record followed here is PubChem BioAssay AID1347084 (National Center for Advancing Translational Sciences (NCATS), 2019).

Results filed as inconclusive are left out. Active and inactive are the calls of the source. The call rests on the fitted dose curve.

The nature of this experiment: qHTS for Inhibitors of the Functional Ribonucleoprotein Complex (vRNP) of Lymphocytic Choriomeningitis Arenaviruses (LCMV): LCMV Confirmatory Screen - GLuc reporter signal. Conditions: LCMV minigenome vRNP, Gaussia luciferase reporter; series mostly up to 53.9 µM.
As to `CCC1OC2(C)C(O)C(/C=C/C=C/C=C/c3oc(=O)cc(OC)c3C)OC1(C)C2OC(C)=O` (stereo unspecified), the Potency is 109 nM (active).

Consider `O=C(Nc1ccccc1)Nc1ccc(-c2ccc(C(=O)[C@H]3CCC[C@H]3C(=O)O)cc2)cc1`, for which the Potency result is “inactive”.

`CNCCCC1c2ccccc2C=Cc2ccccc21`: the Potency was 30600 nM (active).

On to `Cc1cc(N)c2ccccc2[n+]1CCCCCCCCCC[n+]1c(C)cc(N)c2ccccc21`, for which the Potency is 1090 nM (active).

For the molecule `CC1OC(=O)[C@@H](C(C)C)NC(=O)C(C(C)C)OC(=O)[C@H](C(C)C)NC(=O)C(C)OC(=O)[C@@H](C(C)C)NC(=O)C(C(C)C)OC(=O)[C@H](C(C)C)NC(=O)C(C)OC(=O)[C@@H](C(C)C)NC(=O)C(C(C)C)OC(=O)[C@H](C(C)C)NC1=O` (stereo partly specified), the Potency is 153 nM (active).

Consider `CCC(C)c1nccnc1OC` (stereo unspecified), for which the Potency result is “inactive”.

For `CC[C@@]1([C@@H]2O[C@@H]([C@H]3O[C@@](O)(CO)[C@H](C)C[C@H]3C)C[C@H]2C)CC[C@H]([C@]2(C)CC[C@]3(C[C@H](O)[C@@H](C)[C@@H]([C@@H](C)[C@@H](OC)[C@H](C)C(=O)O)O3)O2)O1`, the Potency is 168 nM (active).

Take `O=C(Nc1ccc([N+](=O)[O-])cc1Cl)c1cc(Cl)ccc1O`: the Potency is 863 nM (active).

`CC(O)C(O)[C@H]1CNc2nc(N)[nH]c(=O)c2N1` (stereo partly specified): the Potency result was “inactive”.

As for `Cc1cc2c(C(C)C)c(O)c(O)c(C=O)c2c(O)c1-c1c(C)cc2c(C(C)C)c(O)c(O)c(C=O)c2c1O`, the Potency is 6110 nM (active).

With `Cn1cc(-c2ccncc2)c(-c2ccc(OCc3ccc4ccccc4n3)cc2)n1`, the Potency is 24300 nM (active).
